According to PMC5540273 (PLoS ONE, 2017):

The molecules below were run on TYRO3. Conditions: concentration: 1 μM, replicates: in singlicate; n = 1.
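Further: KINOMEscan kinase panel screen.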

Compound	%Inh
COc1ccc(NC(=O)c2ccoc2)cc1-c1ccc(C(=O)NCC2CC2)cc1 [GW810437]	12%
O=C(Nc1n[nH]c2nc(-c3ccccc3O)ccc12)C1CC1 [SB-711880]	0%
CNc1nccc(-c2ccc3c(N)n[nH]c3c2)n1 [GSK2206003]	0%
c1ccc(Oc2ccc(Nc3ccnc4cc(-c5ccc(CN6CCCCC6)o5)ccc34)cc2)nc1 [GW567143]	26%
Cc1ccc(NC(=O)c2ccc(Cl)c(Cl)c2)cc1-c1ccc(C(=O)Nc2ccncc2)cc1 [GSK1398460]	10%
CC(C)(C)c1ccc(C(=O)Nc2cn3cc(-n4ccnc4)ccc3n2)cc1	0%
Cl.Cl.NCC(NC(=O)c1cc(-c2cccnc2)c(-c2ccnc3[nH]ccc23)s1)c1ccccc1 (stereo not shown) [GSK1323434]	0%
Cc1ccc(Nc2ccnc(Nc3ccc(C)c(F)c3)n2)cc1O.Cl [GW582868]	29%
O=C(Nc1n[nH]c2nc(-c3cccc(O)c3)ccc12)C1CC1 [SB-711805]	0%
COc1cccc(NC(=O)NCCNc2ccnc(Nc3ccc(F)cc3)n2)c1 [GSK1379879]	0%
Cc1cc(-c2c(-c3ccc(F)cc3)ncn2CCCN2CCOCC2)nc(N)n1 [SB-222517]	0%
COc1ccc(C)c(Nc2ccnc(Nc3ccc(-c4cnc[nH]4)cc3)n2)c1.Cl [GW784041]	44%
CN(C)CCNS(=O)(=O)c1ccc(-c2ccnc3[nH]ccc23)cc1 [GSK977620]	3%
COc1cccc(CC(=O)N2CCc3cc(-c4cn(C)c5ncnc(N)c45)ccc32)c1 [GSK2608899]	0%
COC(=O)Nc1nc2cc(Oc3ccc(NC(=O)Nc4cccc(SC)c4)cc3)ccc2[nH]1.Cl [GW697999]	0%
Cc1ccc(O)cc1Nc1ccnc2cc(-c3ccc(CN4CCCCC4)o3)ccc12 [GW557777]	59%
CN(c1ccc2c(c1)nc(NCc1ccccc1)n2C)c1ccnc(Nc2ccc(CS(C)(=O)=O)cc2)n1.Cl [GW811603]	0%

Compound	%Inh
COc1cccc(C2=C(Nc3cccc(O)c3)C(=O)NC2=O)c1 [SB-390771]	0%
CC(C)NCC(Cc1ccccc1)NC(=O)c1cc(Br)c(-c2ccnc3[nH]ccc23)s1.Cl.Cl (stereo not shown) [GSK1383281]	0%
Cc1ccc(O)cc1Nc1ccnc2ccc(C(C)(C)C)cc12 [GW856805]	15%
NCCC(NC(=O)c1cc(Br)c(-c2ccnc3[nH]ccc23)s1)c1ccccc1.O=C(O)C(F)(F)F.O=C(O)C(F)(F)F (stereo not shown) [GSK1307810]	0%
COc1ccc(C2=C(Nc3cccc(O)c3)C(=O)NC2=O)cc1 [SB-390766]	0%
O=C(O)C(F)(F)F.O=c1[nH]ccc2nc(N[C@@H]3CCNC3)nc(Nc3cc(Cl)cc(Cl)c3)c12 [GSK2188764]	0%
Cc1ccc(C)c(NC(=O)Nc2ccc(C)c(-c3ccc(C(=O)Nc4ccncc4)cc3)c2)c1 [GSK1398473]	20%
Cn1cc(-c2ccc3c(c2)CCN3C(=O)Cc2cc(F)cc(F)c2F)c2c(N)ncnc21 [GSK2634140]	0%
N#Cc1cnc2cc(-c3cnc(CNCCN4CCOCC4)s3)ccc2c1Nc1ccc(Oc2ccccc2)cc1 [GW664114]	84%
CN1CCN(Cc2ccc(NC(=O)Nc3ccc(N(C)c4ccnc(Nc5ccc(CS(C)(=O)=O)cc5)n4)cc3)cc2)CC1.Cl [GW827654]	35%
Fc1cc(Cl)ccc1Nc1ccnc2cc(-c3ccc(CN4CCOCC4)o3)ccc12 [GW560109]	83%
Cl.N#CCc1ccc(Nc2nccc(Nc3ccc(Oc4ccccc4)cc3)n2)cc1 [GW639905]	36%
CN(c1ccc(F)c(NC(=O)c2cccc(OC(C)(C)C#N)c2Cl)c1)c1ccc2nc(NC(=O)C3CC3)sc2n1	14%
CN(C)c1ncnc2nc[nH]c12 [SKF-31736]	0%
O=C(Nc1c(F)cccc1F)c1cc(C(=O)c2ccccc2F)c[nH]1 [GSK1326180]	0%
Nc1ncc(-c2ccc3nccc(-c4ccncc4)c3c2)cc1S(=O)(=O)N1CCCCC1 [GSK1693850]	0%
Fc1cc(Cl)ccc1Nc1ccnc2cc(-c3ccc(CN4CCSCC4)o3)ccc12 [GW560106]	61%
